Most compounds without a hit are left out; they make up all but 2.3% or so of the library.
Imprint erasure: qHTS Assay for Compounds that Induce Erasure of Genomic Imprints. mouse ES Peg3-LacZ reporter, beta-gal luminescence, 40 h. Potency, µM (series often up to 60.7 µM), for inactives: top-dose activity change, positive = activation, usual class: activators. 110,000 tested, 0.02% active
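Imprint erasure is scored as LacZ activity from the silenced maternal Peg3 allele in feeder-free female ES cells cultured 40 h with LIF. Luminescence is normalized to in-plate negative controls and fitted to the Hill equation.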
ERK AVP inh: qHTS Assay for Inhibitors of the ERK Signaling Pathway using a Homogeneous Screening Assay; HEK293-V1b, vasopressin-stimulated pERK AlphaScreen; Potency, µM (top dose mostly 57.5 µM), for inactives: top-dose activity, negative = inhibition, hits mostly inhibitors; 72,000 tested, 0.99% active; further: on the % scale 0 is the no-effect control and ±100 the full control effect; nearly all actives have a fitted effect of over 55% in size
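Phosphorylated ERK1/2 detected via AlphaScreen bead proximity in lysates of V1b-expressing HEK293 cells given 25 nM vasopressin for 5 min after 30 min compound exposure (37 °C). AC50 from Hill equation; basal DMSO 0%, vasopressin 100%.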
p53ts 39C kill: qHTS Screen for Compounds that Selectively Target Cancer Cells with p53 Mutations: Cytotoxicity of p53ts Cells at the Nonpermissive Temperature; H1299-p53A138V viability at 39C, ATP luminescence, 24 h; Potency, µM (top dose mostly 46.1 µM), for the others: at the highest dose activity change, negative = cell killing, usual class: cytotoxic; 130,000 tested, 1.5% active; AID 902, 2007; further: on the % scale 0 is the no-effect control and ±100 the full control effect; nearly all actives have a fitted effect of over 55% in size
p53ts 32C tox: qHTS Screen for Compounds that Selectively Target Cancer Cells with p53 Mutations: Cytotoxicity of p53ts Cells at the Permissive Temperature; AID 924, 2007; 130,000 tested, 0.93% active; Potency, µM (titrated, usually from 46.1 µM), for the others: at the highest dose activity change, negative = cytotoxicity, usual class: cytotoxic; H1299-p53A138V at 32C, ATP luminescence viability, 24 h;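 further: 0% = DMSO and -100% = full killing by reference compound; nearly all actives have a fitted effect of over 55% in size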
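H1299-p53 A138V cells (temperature-sensitive p53) exposed 24 h to up to 46 uM compound at 32C, where p53 is wild-type in conformation. Viability read as ATP luminescence and normalised to DMSO and 100 uM tamoxifen. AC50 fitted with the Hill equation.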
IkB sig inh: IkB Signaling | ABC-DLBCL IkBa-CBG/CBR dual luciferase ratio, 4 h; response scale: scaled: untreated 0%, proteasome inhibitor 100% | Potency, µM (top dose mostly 57.1 µM), for inactives: top-dose IkBa stabilization activation | 110,000 tested, 0.04% active; active means well fitted curve in the direction sought with a large enough effect in the signal ratio, not every such curve was filed as active; inconclusive means small, poorly fitted or top-dose-only effect, or a change in a side signal; the % refers to the signal ratio;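 further: the direction sought is a rising ratio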
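Curves were fitted separately to fusion (green), unfused (red) and ratio luminescence, then classed by r2, magnitude and activity. Cells: OCI-Ly3, 4 h compound plus doxycycline at 37C; 10 uM MG-132 defined full response.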
* hit, by the source's call; ! = not confirmed by another sample; [ ] = dose if it differs, or a comment. Unless noted, the call rests on the fitted dose curve; in most records, active means well fitted curve in the direction sought with a large enough effect; inconclusive means small, poorly fitted or top-dose-only effect, or another doubt; inactive means no such curve, though single readings can be large; an effect the other way counts as inactive or inconclusive. Potency means the concentration at half of the fitted maximal effect.

For O=C(Nc1cccc(NC(=O)c2cccs2)c1)c1ccco1 the results were Imprint erasure -21%, ERK AVP inh -10%, p53ts 39C kill -1%, p53ts 32C tox -2% and IkB sig inh 14%.
For Cc1ccc2nc(-c3ccc(N)cc3)sc2c1S(=O)(=O)O the results were Imprint erasure -89%, ERK AVP inh 7%, p53ts 39C kill 16µM*, p53ts 32C tox -8%[1.84 µM] and IkB sig inh 2%.
C/C(CCN1CCCc2nc(C)c(C)cc21)=N\OC[C@@H](O)COCc1ccco1 was read as ERK AVP inh 9%[11.5 µM], p53ts 39C kill 6%[9.22 µM] and p53ts 32C tox -3%[9.22 µM].
For C=CCSC1=C(C#N)C(c2ccccc2Cl)CC(=O)N1 (stereo not drawn) the results were Imprint erasure -12%, ERK AVP inh -14%, p53ts 39C kill -1%, p53ts 32C tox 14% and IkB sig inh -1%.
For Cc1[nH]nc(-c2ccc(O)cc2O)c1-c1ccc(Cl)cc1 the results were Imprint erasure -10%, ERK AVP inh inconclusive, p53ts 39C kill 2%, p53ts 32C tox 16% and IkB sig inh inconclusive.
`O=C(Nc1ccc(C(=O)N2CCOCC2)cc1)c1cccs1` gave ERK AVP inh -16%, p53ts 39C kill 2%, p53ts 32C tox -11% and IkB sig inh -2%.
For Cc1ccc(C)c(Cn2c3ccccc3c3cnn(CC(=O)NC(C)CCc4ccccc4)c(=O)c32)c1 (stereo not drawn) the results were Imprint erasure 11%[10.9 µM], p53ts 39C kill 5µM*, p53ts 32C tox -27% and IkB sig inh 2%.
Screening CCOC(=O)N1CCN(C(=O)c2ccc3c(=O)n(Cc4ccc(OC)cc4)c(=S)[nH]c3c2)CC1 returned Imprint erasure -18%, ERK AVP inh 32µM*, p53ts 39C kill -7%, p53ts 32C tox 7% and IkB sig inh inconclusive.
For Cc1ccc(C(=O)Nc2ccccc2C(=O)NC(C(=O)O)C(C)C)cc1 (stereo not drawn) the results were p53ts 39C kill 10µM* and p53ts 32C tox inconclusive.
O=C1CCC=C1[C@@H](O)CCc1ccccc1 was read as ERK AVP inh 4%[11.5 µM], p53ts 39C kill 3%[9.22 µM] and p53ts 32C tox 4%[9.22 µM].
CN(c1ccccc1)S(=O)(=O)c1nnc(NC(=O)C2CCCCC2)s1 was read as Imprint erasure -23%[10.9 µM], p53ts 39C kill 16µM*, p53ts 32C tox 7.9µM* and IkB sig inh -1%.
`CSc1oc(-c2ccc(F)cc2)nc1S(=O)(=O)c1ccccc1` gave Imprint erasure -6%, ERK AVP inh 17%, p53ts 39C kill -2%, p53ts 32C tox -1% and IkB sig inh 1%.
`O=C(c1ccco1)N1CCN(C(=O)C(Cc2ccccc2)NS(=O)(=O)c2cccs2)CC1` (stereo not drawn) gave Imprint erasure 3.2µM*, ERK AVP inh 1%, p53ts 39C kill 3%, p53ts 32C tox 6% and IkB sig inh 3%.
COc1ccc(OC)c(CCNC(=O)Cn2sc3nc(C)cc(C)c3c2=O)c1 was read as Imprint erasure -80%, ERK AVP inh 16µM*, p53ts 39C kill 16%, p53ts 32C tox -13% and IkB sig inh inconclusive.
`CCCCc1ccc(C(=O)Nc2ccc3nc(N4CCN(CC)CC4)cc(C)c3c2)cc1` gave Imprint erasure -26%[10.9 µM], p53ts 39C kill 7.9µM*, p53ts 32C tox -8% and IkB sig inh inconclusive.
Screening O=C(NCCN1CCCCC1)c1ccc(Cc2nc3ccccc3[nH]2)cc1 returned p53ts 39C kill -3% and p53ts 32C tox 1%.
Screening Cc1ccc(C)c(NC(=O)CSc2nnc3[nH]c(=O)cc(-c4ccccc4)n23)c1 returned Imprint erasure 7%[10.9 µM], p53ts 39C kill 1.3µM*, p53ts 32C tox inconclusive and IkB sig inh inconclusive.
Screening Cc1ccc2nc(NC(=O)c3cc(=O)c4cc(C)c(C)cc4o3)sc2c1 returned Imprint erasure -11%[10.9 µM], p53ts 39C kill 8%, p53ts 32C tox 8% and IkB sig inh -3%.
Screening O=c1cc(-c2ccccc2)oc2cc(O)c(O)c(O)c12 returned Imprint erasure -16%, ERK AVP inh 12%, p53ts 39C kill 0.63µM*, p53ts 32C tox inconclusive and IkB sig inh 1%.
`O=C(Nc1ccc(N2CCCC2)c(Cl)c1)c1ccco1` gave Imprint erasure -29%, ERK AVP inh inconclusive, p53ts 39C kill 7.9µM*, p53ts 32C tox 10µM* and IkB sig inh -3%.
C=CCNc1ncnc2c1[nH]c1ccc(C)cc12 was read as Imprint erasure -38%, ERK AVP inh 32µM*, p53ts 39C kill inconclusive, p53ts 32C tox inconclusive and IkB sig inh -1%.
`CCS(=O)(=O)c1ncc(Cl)c(C(=O)N(Cc2ccccc2)Cc2ccco2)n1` gave Imprint erasure -48%[10.9 µM], p53ts 39C kill 4µM*, p53ts 32C tox 18µM* and IkB sig inh inconclusive.
CN(C)c1ccc(-c2nc(NC3CCNCC3)c3ccccc3n2)cc1 was read as Imprint erasure -45%, ERK AVP inh -3%, p53ts 39C kill 10µM*, p53ts 32C tox inconclusive and IkB sig inh 0%[11.4 µM].
COc1cccc(-c2oc3ccc(C)cc3c(=O)c2O)c1 was read as Imprint erasure -11%[10.9 µM], p53ts 39C kill 10µM*, p53ts 32C tox inconclusive and IkB sig inh inconclusive.
`CSCCNC(=O)c1ccc(C(C)(C)C)cc1` gave Imprint erasure -58%, ERK AVP inh inconclusive, p53ts 39C kill inconclusive, p53ts 32C tox 10µM* and IkB sig inh -3%.
Cc1cc(C)n(-c2nc3ccccc3nc2Nc2cccc(C(F)(F)F)c2)n1 was read as Imprint erasure -7%[10.9 µM], p53ts 39C kill 33%, p53ts 32C tox -3% and IkB sig inh inconclusive.
`CS(=O)(=O)c1ccc(/C=N\NC(N)=S)cc1` gave Imprint erasure 2%[10.9 µM], ERK AVP inh -7%[11.5 µM], p53ts 39C kill 12%[9.22 µM], p53ts 32C tox -3%[9.22 µM] and IkB sig inh -1%[11.4 µM].
Cc1csc(NC(=O)CCCSc2nc3ccccc3s2)n1 was read as Imprint erasure -18%, ERK AVP inh 16µM*, p53ts 39C kill inconclusive, p53ts 32C tox -4% and IkB sig inh inconclusive.
For C=CC1=C(C)C2=NC1=CC1=NC(=CC3=NC(=CC4=NC(=C2)C(C)=C4CCC(=O)O)C(CCC(=O)O)=C3C)C(C=C)=C1C.[Zn] the results were Imprint erasure -19%, ERK AVP inh 10%, p53ts 39C kill -18%, p53ts 32C tox -7% and IkB sig inh 0%.
Screening CN(C)S(=O)(=O)N1CCN(CC(O)COc2ccc(C(=O)c3ccccc3)cc2)CC1 (stereo not drawn) returned Imprint erasure -13%, ERK AVP inh 32µM*, p53ts 39C kill 3%, p53ts 32C tox 0% and IkB sig inh 4%.
For Cc1nc(N2CCOCC2)c2cc(-c3ccccc3)sc2n1 the results were Imprint erasure -16%, ERK AVP inh 16µM*, p53ts 39C kill -11%, p53ts 32C tox -28% and IkB sig inh -1%.
